Test results published in PubChem BioAssay (NCI).
About 79,000 compounds went through this panel and 15% of them were active in at least one assay; those are over-represented in the sample as a whole. Activity calls are given as the source filed them. Cut-off read from the data, not from the text of the source: active = growth inhibition above about 70%; inactive = the rest.

Key:
[1] = NCI Yeast Anticancer Drug Screen. Data for the wt1 strain (AID 149);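 note: 0% = growth of vehicle-treated wt1 cultures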; conditions: S. cerevisiae wt1 strain (SPY 50644) growth inhibition, active compounds read high
Summary of the method: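 Yeast wt1 strain exposed to compounds; growth inhibition measured relative to vehicle-treated controls.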

[2] = NCI Yeast Anticancer Drug Screen. Data for the rad50EPP+ strain (AID 151);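 note: 0% = growth of vehicle-treated control cultures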; conditions: S. cerevisiae rad50 mutant strain, active compounds read high
Summary of the method: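 Yeast strain carrying rad50 alteration (rad50EPP+) exposed to compounds; growth inhibition measured relative to vehicle-treated controls.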

[3] = NCI Yeast Anticancer Drug Screen. Data for the rad50 strain (AID 155);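 note: 0% = growth of vehicle-only cultures of the same strain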; conditions: S. cerevisiae rad50 strain growth inhibition, active compounds read high
Summary of the method: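 Yeast carrying a defined DNA repair defect were exposed to test compounds, and growth was compared with vehicle-treated controls to give percent inhibition.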

[4] = NCI Yeast Anticancer Drug Screen. Data for the mec2-1 strain (AID 157); conditions: S. cerevisiae mec2-1 strain, active compounds read high
Summary of the method: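 mec2-1 yeast strain, carrying an alteration in DNA damage repair or cell cycle control, was exposed to compounds; growth inhibition was measured relative to vehicle-treated controls.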

[5] = NCI Yeast Anticancer Drug Screen. Data for the sgs1 mgt1 strain (AID 161);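 note: 0% = growth of cultures given vehicle only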; conditions: S. cerevisiae sgs1 mgt1 strain, active compounds read high
Summary of the method: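 Compounds are added to genetically altered yeast, and growth is compared with cultures given vehicle alone to give percent inhibition.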

[6] = NCI Yeast Anticancer Drug Screen. Data for the cln2 rad14 strain (AID 165);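 note: 0% = growth equal to vehicle treated cultures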; conditions: S. cerevisiae cln2 rad14 strain, active compounds read high
Summary of the method: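 Yeast carrying cln2 and rad14 alterations (cell cycle control and DNA damage repair) were exposed to compounds. Growth inhibition was measured against vehicle-treated controls.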

[7] = NCI Yeast Anticancer Drug Screen. Data for the bub3 strain (AID 167); conditions: S. cerevisiae bub3 mutant strain, active compounds read high
Summary of the method: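 Compounds were applied to a genetically altered yeast strain carrying a cell-cycle control defect. Growth inhibition was scored against vehicle-treated controls.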

[8] = NCI Yeast Anticancer Drug Screen. Data for the wt2 strain (AID 169);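 note: 0% = growth of vehicle-treated yeast cultures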; conditions: S. cerevisiae wt2 strain growth inhibition, active compounds read high
Summary of the method: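 Yeast cells were exposed to test compounds, and growth inhibition was measured relative to vehicle-treated controls.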

[9] = NCI Yeast Anticancer Drug Screen. Data for the mlh1 strain (AID 171);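 note: 0% = growth of vehicle-treated control cultures of the same strain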; conditions: S. cerevisiae mlh1 strain growth inhibition, active compounds read high
Summary of the method: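 Yeast carrying a defined genetic alteration in DNA damage repair or cell cycle control were exposed to test compounds. Growth inhibition was measured relative to vehicle-treated controls.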

[10] = NCI Yeast Anticancer Drug Screen. Data for the sgs1 strain (AID 173);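 note: 0% = growth of vehicle-only control cultures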; conditions: S. cerevisiae sgs1 mutant, active compounds read high
Summary of the method: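 Yeast mutant strains carrying defined defects in DNA damage repair or cell cycle control were exposed to test compounds. Growth inhibition was scored against vehicle-treated controls.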

[11] = NCI Yeast Anticancer Drug Screen. Data for the mlh1 rad18 strain (AID 175); conditions: S. cerevisiae mlh1 rad18 strain growth inhibition, active compounds read high
Summary of the method: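 Growth inhibition of the yeast strain was measured after compound exposure and expressed relative to vehicle-treated controls. The strain carries defined defects in DNA damage repair.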

[12] = NCI Yeast Anticancer Drug Screen. Data for the rad14 strain (AID 159);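 note: 0% = growth of vehicle-treated control cultures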; conditions: S. cerevisiae rad14 strain growth inhibition, active compounds read high
Summary of the method: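 Yeast cells carrying a defined DNA-repair defect were exposed to compounds, and growth inhibition was calculated relative to vehicle-treated control cultures.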

[13] = at 5.0 µM (retest, dose inferred, filed as 0.5)
[14] = at 50.0 µM (retest, dose inferred, filed as 5.0)

Measured: growth inhibition

Oc1ccccc1N=Cc1ccc(Cl)cc1
inactive: [1]; at 1.2 µM 14% | [1]; at 3.7 µM 12% | [1]; at 11.0 µM 10% | [1]; at 33.0 µM 15% | [1]; at 100.0 µM 17% | [2]; at 1.2 µM 6% | [2]; at 3.7 µM 21% | [2]; at 11.0 µM 35% | [2]; at 33.0 µM 52% | [2]; at 100.0 µM 59% | [3]; at 1.2 µM 9% | [3]; at 3.7 µM 54% | [3]; [13] 16% | [3]; at 11.0 µM 42% | [3]; at 33.0 µM 59% | [3]; [14] 26% | [3]; at 50.0 µM 32% | [4]; at 1.2 µM 17% | [4]; at 3.7 µM 16% | [4]; [13] -23% | [4]; at 11.0 µM 18% | [4]; at 33.0 µM 22% | [4]; [14] 24% | [4]; at 50.0 µM 29.1% | [4]; at 100.0 µM 40% | [5]; [13] 20% | [5]; [14] 24% | [5]; at 50.0 µM 25.6% | [6]; [13] 2% | [6]; [14] 14% | [6]; at 50.0 µM -9.8% | [7]; at 1.2 µM 33% | [7]; at 3.7 µM 55% | [7]; [13] 56% | [8]; at 1.2 µM 14% | [8]; at 3.7 µM 16% | [8]; at 11.0 µM 4% | [8]; at 33.0 µM 8% | [8]; at 100.0 µM 13% | [9]; at 1.2 µM 12% | [9]; at 3.7 µM 10% | [9]; at 11.0 µM 11% | [9]; at 33.0 µM 18% | [9]; at 100.0 µM 27% | [10]; at 1.2 µM 17% | [10]; at 3.7 µM 13% | [10]; at 11.0 µM 19% | [10]; at 33.0 µM 23% | [10]; at 100.0 µM 29% | [11]; [13] 41% | [11]; [14] 53% | [11]; at 50.0 µM 60.5%
active: [3]; at 100.0 µM 82% | [7]; at 11.0 µM 70% | [7]; at 33.0 µM 78% | [7]; [14] 73% | [7]; at 50.0 µM 71.5% | [7]; at 100.0 µM 81%

O=C1C=CC(=O)N1c1ccc(I)cc1
inactive: [1]; at 1.2 µM -9% | [1]; at 3.7 µM 33% | [2]; at 1.2 µM 59% | [3]; at 1.2 µM 21% | [3]; at 3.7 µM 37% | [3]; [13] 26% | [3]; [14] 54% | [4]; at 1.2 µM 12% | [4]; at 3.7 µM 41% | [4]; [13] 31% | [4]; [14] 65% | [12]; at 1.2 µM 11% | [12]; at 3.7 µM 28% | [6]; [13] 56% | [7]; at 1.2 µM 5% | [7]; at 3.7 µM 15% | [8]; at 1.2 µM -2% | [8]; at 3.7 µM 16% | [9]; at 1.2 µM 13% | [9]; at 3.7 µM 40% | [10]; at 1.2 µM 29% | [11]; [13] 17%
active: [1]; at 11.0 µM 96% | [1]; at 33.0 µM 99% | [1]; at 100.0 µM 98% | [2]; at 3.7 µM 70% | [2]; at 11.0 µM 99% | [2]; at 33.0 µM 100% | [2]; at 100.0 µM 99% | [3]; at 11.0 µM 96% | [3]; at 33.0 µM 98% | [3]; at 50.0 µM 92% | [3]; at 100.0 µM 98% | [4]; at 11.0 µM 99% | [4]; at 33.0 µM 99% | [4]; at 50.0 µM 93.7% | [4]; at 100.0 µM 100% | [12]; at 11.0 µM 97% | [12]; at 33.0 µM 99% | [12]; at 100.0 µM 98% | [5]; [13] 97% | [5]; [14] 100% | [5]; at 50.0 µM 93.6% | [6]; [14] 100% | [6]; at 50.0 µM 92.1% | [7]; [13] 100% | [7]; at 11.0 µM 98% | [7]; at 33.0 µM 99% | [7]; [14] 99% | [7]; at 50.0 µM 92.4% | [7]; at 100.0 µM 98% | [8]; at 11.0 µM 81% | [8]; at 33.0 µM 100% | [8]; at 100.0 µM 99% | [9]; at 11.0 µM 98% | [9]; at 33.0 µM 100% | [9]; at 100.0 µM 99% | [10]; at 3.7 µM 76% | [10]; at 11.0 µM 100% | [10]; at 33.0 µM 100% | [10]; at 100.0 µM 100% | [11]; [14] 72% | [11]; at 50.0 µM 92.2%
